Measurements: the supplement of paper PMC6555819

These sequences were tested on VDR:RXRa (NR concentration 270 nM, RXRa partner concentration 90 nM) (assay: PBM binding z-score (relative to random genomic background probes); higher = stronger binding; sequences stand for … in GC…GCGATTGACAGCGTAGAATGAAGG).
Protocol: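 Protein-binding microarray (Agilent 4x180K custom design, double-stranded 60-nt probes: 5' GC cap, 34-nt variable region, 24-nt constant primer region; full probe sequence given). Purified or IVT nuclear receptor:RXRα heterodimers (3:1 NR:RXRα, mostly 270:90 nM) or homodimers were incubated for 1 h in PBS with 2% milk and no ligand, then detected with Alexa488 antibodies. Fluorescence from o1-orientation probes (~5 replicates averaged) was converted to z-scores against 500 random hg19 background probes. Variable regions are seed direct-repeat (DR0–DR5) sites, all their single-nucleotide variants and half-site ablations.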
In the case of GCTCGGAGGACAAGGTCAGAGGTTTGTCCGTAGA, the PBM binding z-score is reported as 1.81.
CTACCAAGGTGAACAAGGTCGTTAATTACTATTC showed a PBM binding z-score of 6.04.
In the case of CCTCGGAGGACAACAGGAGGTCAGTGCTGCCAGA, the PBM binding z-score is reported as 1.59.
In the case of CTCGAAAGTTCGGTTGAGGTGAGTATACGGATAA, the PBM binding z-score is reported as 0.728.
With GCATATAGGTAATACAAGGTGAACGTCCGATTGT the PBM binding z-score was 0.043.
With CATACTGGGTCAGCTAGGCCAGAGTAGGGACGGC the PBM binding z-score was 1.19.
CCTGCTAGGTCAATGGACAGCTAAAGCAGCTCGC showed a PBM binding z-score of 0.586.
With TGTCAAAGTTCAAAGCTAACGTAAGTATCCACAC the PBM binding z-score was 4.16.
TCATAAAGGTAAAAGGTGAAAGTCGGTGTGGTAA gave a PBM binding z-score of 1.89.
In the case of TCGAGTAGGTTAGTCGGGGCATTAAGCCAACATA, the PBM binding z-score is reported as 1.66.
In the case of CCGACTGGGGCCTAAGGTTACCATAAGCCAGCCC, the PBM binding z-score is reported as -0.158.
CCTACTGGGCCAAGGTCAGTGATCAGTCAAAGCA showed a PBM binding z-score of 0.692.
Work on CGAGCTAGGTCATTGACAGGACAGTGAATAGTAA yielded a PBM binding z-score of 2.04.
For TCATATAGGTAAATGCTAGGTGAACGTCCGATCT, the PBM binding z-score was 0.914.
Work on ACTAGTTGGTCAGCTGAGGTCTCACACAATTCGG yielded a PBM binding z-score of 0.0458.
GCTAGCAGGCCATTTGGGTCGCTCAATGACGGGC showed a PBM binding z-score of -0.563.
GGAACGAGGGCATTCGAGTGGATAGCATGGCGAT gave a PBM binding z-score of 1.32.
CGTCCAAGGTCAAGGTCGGTGAAAGAGACTCGAA showed a PBM binding z-score of 4.2.
In the case of ATCTCTAGGTAGGACTCAGTTCAGTGAAGAACGC, the PBM binding z-score is reported as 0.756.
Work on AGAATGAGTTTATACGTAGATCAGGGAAGAAAGT yielded a PBM binding z-score of 1.71.
Work on CAAACTAGGTCACGAAAGGTCAAAGTCGAATGAC yielded a PBM binding z-score of 6.91.
Work on TCTTGTAGATCAATAGAGGTTAAGAACGTGCGCT yielded a PBM binding z-score of 1.27.
In the case of ATATGTAGGTTATCGGGTCATTCGGTTTGCGCAT, the PBM binding z-score is reported as 5.19.
GTACCAAGGTGAATAGGTCGTTGAGGAGTAGGCG was tested, and the PBM binding z-score was 0.845.
In the case of ATCTCTAGGTAAGACTCAGTGCAGTGAAGAACGC, the PBM binding z-score is reported as -0.0962.
Sequence TCAGACAGGTGAAGGTAACTGAGGTACGCAGTCG has a PBM binding z-score of 0.737.
CAAACCAGGTCAAGGTCAAAGTCGGTTTGTGCCA showed a PBM binding z-score of 5.66.
In the case of ACTATTAGTTGACCTAGGGCAACCGATACGACGC, the PBM binding z-score is reported as 1.96.
ATCGAAAGGTAGACGAGGTGAGTATACACCGTTT showed a PBM binding z-score of 0.452.
ACTATTAGTTGAGAGGAGGGCAACCGATAGGTTG showed a PBM binding z-score of 0.152.
For GCTCGGAGGACCAGGTCAGAGCTTTGTCCGTAGA, the PBM binding z-score was -0.322.
Sequence CCTACTGGGCCAAGGTCATTGGTCAGTCAAAGCA has a PBM binding z-score of 3.39.
For CCGATTGGGGCATAAGGTTACCATAAGCCAGCCC, the PBM binding z-score was 0.31.
With AGTCAAAGTTCAGGACGTGGTAACGTAAAGCACG the PBM binding z-score was 2.12.
Work on ATCTCTAGGTAACCAAGTTCAGTGAGTGCCGAAC yielded a PBM binding z-score of 4.27.
With TCTGGTAGGTCAGTTGGTCAGCTAACGAGCTGCC the PBM binding z-score was 0.483.
Work on AGTCAAAGTTCATCTAGGTAACGTAAGATATGCT yielded a PBM binding z-score of 4.59.
With CCTTACGGGTCACTCCACGTTATAGCATCGGAGT the PBM binding z-score was 2.65.
In the case of CGTACAAGGTCAGAGAGGTCAGTGAATGCCGAGT, the PBM binding z-score is reported as 7.46.
In the case of ACTCGGAGGACAAAGGTCAGAGCCACGCCAGTGA, the PBM binding z-score is reported as 3.43.
